High-throughput results deposited in PubChem by National Center for Advancing Translational Sciences (NCATS).
Compounds with a hit are over-represented: about 1.4% of the library has one in this group of screens.
Mm-Cpn inhibitor: inhibitors of Methanococcus maripaludis chaperonin TRiC (MmCpn); purified Mm-Cpn ATPase, ADP Transcreener TR-FRET; Potency, µM (highest dose often 76.9 µM), inactives show at the top dose activity, negative = inhibition, most hits filed as inhibitors; actives 0.031% (n = 330,000); AID 504842; active = well fitted inhibition curve with a large enough effect; inconclusive = small, poorly fitted or top-dose-only effect; also: potency is read from the fitted curve at half-maximal effect; % is scaled to controls: 0 for no effect and ±100 for the full control effect; nearly all actives have a fitted effect of over 80% in size
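Inhibition of chaperonin ATP hydrolysis is measured as reduced ADP production, detected by competitive TR-FRET in which signal falls with ADP. Final enzyme 25 nM and ATP 10 uM, reacted 30 min at 37°C.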
Rango complex inh: inhibitors of Rango-importin beta complex formation; actives 0.031% (n = 340,000); Rango CFP/YFP FRET sensor + importin beta, 45 min; Potency, µM (highest dose often 92.2 µM), for the others: at the top dose inhibition of complex formation; AID 540263; Q14974;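 also: potency is read from the fitted curve at half-maximal effect; 0% = DMSO wells and 100% = buffer wells lacking importin beta; nearly all actives have a fitted effect of over 15% in size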
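FRET biosensor (snurportin 1 IBB flanked by EYFP and cerulean), 50 nM, with compound 5 min, then 0.125 microM importin beta in PBS, 1 mM DTT, 0.02% Tween-20, 0.1% BSA. CFP/YFP ratio read after 45 min at room temperature; pre-read flags interference.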
KCNH2 WT inh: blocks the wildtype human KCNH2 potassium channel. U2OS, BacMam KCNH2, thallium flux FluxOr; hits give low values. activity change, % at 1.84 µM. AID 720551. Q12809. actives 0.37% (n = 340,000);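 active = maximum activity change below -70%; inconclusive = maximum activity change between -70% and -50%; inactive = maximum activity change above -50%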; also: % is scaled to controls: 0 for no effect and ±100 for the full control effect
Target sequence (Q12809 whole entry, looked up): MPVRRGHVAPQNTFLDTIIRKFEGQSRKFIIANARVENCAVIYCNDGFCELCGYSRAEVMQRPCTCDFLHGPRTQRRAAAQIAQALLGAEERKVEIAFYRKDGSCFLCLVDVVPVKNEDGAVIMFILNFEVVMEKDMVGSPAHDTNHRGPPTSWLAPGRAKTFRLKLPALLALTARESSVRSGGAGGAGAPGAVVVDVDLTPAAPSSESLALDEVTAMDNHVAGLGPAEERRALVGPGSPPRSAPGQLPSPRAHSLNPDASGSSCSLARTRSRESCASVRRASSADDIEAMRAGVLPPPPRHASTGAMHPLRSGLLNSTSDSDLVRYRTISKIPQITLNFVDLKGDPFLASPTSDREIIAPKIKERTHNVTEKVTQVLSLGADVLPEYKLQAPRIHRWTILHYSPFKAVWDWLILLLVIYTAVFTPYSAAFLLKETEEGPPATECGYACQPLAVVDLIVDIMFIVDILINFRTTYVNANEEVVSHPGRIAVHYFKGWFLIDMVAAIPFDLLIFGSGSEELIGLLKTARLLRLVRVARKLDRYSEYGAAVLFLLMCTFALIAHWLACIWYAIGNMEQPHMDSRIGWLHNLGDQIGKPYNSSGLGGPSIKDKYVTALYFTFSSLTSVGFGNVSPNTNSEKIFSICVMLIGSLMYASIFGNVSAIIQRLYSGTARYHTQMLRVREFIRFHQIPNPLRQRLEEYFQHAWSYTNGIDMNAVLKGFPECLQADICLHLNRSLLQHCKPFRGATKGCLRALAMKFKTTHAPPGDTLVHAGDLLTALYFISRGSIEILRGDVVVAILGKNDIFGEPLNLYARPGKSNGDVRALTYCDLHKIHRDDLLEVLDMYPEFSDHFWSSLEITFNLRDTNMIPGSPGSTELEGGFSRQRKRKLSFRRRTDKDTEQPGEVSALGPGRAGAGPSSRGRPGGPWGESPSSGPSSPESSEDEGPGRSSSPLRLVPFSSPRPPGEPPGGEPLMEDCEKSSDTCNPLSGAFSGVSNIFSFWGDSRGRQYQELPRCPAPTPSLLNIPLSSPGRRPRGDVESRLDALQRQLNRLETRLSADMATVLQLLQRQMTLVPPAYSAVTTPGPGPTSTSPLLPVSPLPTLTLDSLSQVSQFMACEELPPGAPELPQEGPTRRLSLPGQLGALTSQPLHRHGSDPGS
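U2OS cells transduced with wild-type KCNH2 virus are loaded with FluxOr dye for 45 min, and thallium flux is measured in kinetic reads before and after stimulation buffer. Rate constants are normalized to DMSO controls.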
CCT chaperon mod: modulators of cytosolic chaperonin (CCT/TRiC) activity. actives 0.3% (n = 360,000). purified chaperonin ATPase assay, HTRF ADP detection, 30 min. activity change, % (test concentration not listed), hits read low; in the data active = activity change below about -30%; also: % is scaled to controls: 0 for no effect and ±100 for the full control effect
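We incubate TRiC, 40 or 20 nM final, with library compounds at 76 uM and 10 uM ATP for 30 min at 37 °C. ADP formed is detected with Transcreener HTRF reagents after 30 min at room temperature.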
Rango release inh: inhibition of RanGTP-driven Rango-importin beta dissociation. O95149+P62826. Biochemical FRET Rango-importin beta, RanGTP-induced dissociation. Potency, µM (series often up to 46.1 µM), for the others: at the highest dose activity change, negative = inhibition. actives 0.071% (n = 340,000); also: potency is read from the fitted curve at half-maximal effect; % of control where 0% means no effect; nearly all actives have a fitted effect of over 45% in size
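Quantitative HTS using a FRET biosensor: 0.1 uM Rango, 0.25 uM importin beta, 0.6 uM Ran, 2 mM GTP, 0.2 uM RCC1 final, PBS with DTT, Tween-20 and BSA. Post-read taken 45 min after Ran addition.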
KCNH2 3.1 block: blocks the human KCNH2 3.1 channel isoform; U2OS KCNH2 3.1, thallium flux FluxOr; hits give low values; activity change, % (tested at about 1.8 µM); actives 0.95% (n = 340,000); AID 720553;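 active = maximum activity change below -70%; inconclusive = maximum activity change from -70% to -50%; inactive = maximum activity change above -50%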;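 also: thallium influx rate constant from kinetic fluorescence after stimulation buffer; % is scaled to controls: 0 for no effect and ±100 for the full control effect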
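Measured as rate of thallium-driven FluxOr signal in transduced U2OS cells carrying the 3.1 channel, read kinetically for 2 min upon stimulation; values are rate constants scaled to DMSO control wells.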
* = called active by the depositor; ? = inconclusive; . = no result given; [ ] = remark or other dose. Unless noted, calls follow the shape of the full dose curve.

SMILES	Mm-Cpn inhibitor	Rango complex inh	KCNH2 WT inh	CCT chaperon mod	Rango release inh	KCNH2 3.1 block
O=C(O)c1ccc(Nc2nc(-c3cccnc3)cs2)cc1	-4%	1%	24	-4	-3%	5
CN(C(=O)C(C)(C)C)[C@H]1C[C@H]2c3[nH]c4ccccc4c3CCN2C(=O)[C@H]1CO	.	.	10	0	.	-12
CC[C@@H](NS(=O)(=O)c1ccc(C)cc1)C(=O)Oc1ccc2c3c(c(=O)oc2c1)CCC3	-4%	-6%	36	-10	-30%	.
COC(=O)CNC(=O)CNC(=O)Nc1ccccc1Cl	-1%	4%	-12	-4	-13%	-77*
Oc1ccc(/C=N/n2c(C3CCCCC3)n[nH]c2=S)c(O)c1	-2%	-4%	.	-3	13%	15
COC(=O)CCC(=O)OC1(C)C(=O)C2=CN(Cc3ccccc3)C(c3ccc(OC)cc3)=CC2=C(Br)C1=O (centres undefined)	.	?	-6	0	?	1
O=C(NC1CC1)C1=C[C@H](c2ccccc2)C[C@H](OCc2ccc(CO)cc2)O1	.	0%	-11	-4	-5%	-181*
CCN(CC)c1cc(C)c2cc(NC(=O)c3ccc(Br)o3)ccc2n1	-1%	4%	2	-1	-3%	?
S=C(NCc1ccc(Cl)cc1)NC1CCN(Cc2ccccc2)CC1	2%	7%	1	2	0%	-76*
CCNCCC(CCC(C)C)c1ccc2c(c1)OCO2 (centres undefined)	-2%[15.4 µM]	-2%	-79*	1	5%	-99*
O=C(COC(=O)COc1cccc(Br)c1)Nc1c(Cl)cccc1Cl	0%	3%	-189*	1	-11%	5
O=C(O)c1ccc2noc(-c3ccccc3)c2c1	1%	?	-3	1	-4%	-3
CCc1ccc(NC(=O)CSc2nnc(CNC(=O)c3ccco3)o2)cc1	4%	4%	-3	-1	6%	-9
O=C(/C=C/c1ccc(Cl)cc1)N(Cc1ccccc1)C1CCS(=O)(=O)C1 (centres undefined)	0%	1%	0	1	-8%	-75*
COc1cccc(C(=O)NC(C)C(c2cccs2)N2CCN(C)CC2)c1 (centres undefined)	-10%	-3%	-5	-4	-1%	-72*
CC(=O)NC(c1cc(F)c2cccnc2c1O)C(C)C (centres undefined)	1%	.	.	.	.	.
O=C(c1cc([N+](=O)[O-])ccc1N1CCOCC1)N1CCN(c2ccc([N+](=O)[O-])cc2)CC1	-2%	?	-125*	-1	-14%	-106*
CCCNC(=O)c1cc(C2CCCCN2C(=O)c2ccccc2)on1 (centres undefined)	.	.	.	-4	.	.
O=C(c1ccc(-c2ccc(Cl)cc2)o1)N1CCN(c2ccc([N+](=O)[O-])cc2Cl)CC1	-2%	?	-5	-2	?	-83*
COc1ccc(C(OCC(O)CN(C)C2CCCCC2)c2ccc(OC)cc2)cc1 (centres undefined)	0%	-4%	0	0	-5%	-44
O=C(NCC1CC1)c1cc2c(c(-c3cccc(-c4ccccc4F)c3)n1)[C@@H](CCO)N(C(=O)CC1CC1)C2	.	.	.	-3	.	.
CNC(=O)c1ccccc1-c1cn(C)c2ccccc2c1=O	2%	0%	-2	1	-3%	1
CC(C)CCC(CCNCc1ccccn1)c1ccc2c(c1)OCO2 (centres undefined)	-2%	1%	?	1	5%	-95*
C(=N\NC1=Nc2cccc3cccc1c23)/c1ccccc1	-4%	?	-9	0	0%	0
CCC(C(=O)NC1CCCC1)n1c2ccccc2c2nc(=O)cc(C)n21 (centres undefined)	.	-1%	3	0	0%	11
Clc1ccc(CN2CCCCCC2)cc1	2%	0%	-4	-1	0%	5
N#Cc1ccc(OCC(O)CN2CCC(C(O)(c3ccccc3)c3ccccc3)CC2)cc1 (centres undefined)	-2%	0%	-144*	-1	1%	-120*
